{
  "source": "PubChem BioAssay (NCI)",
  "note": "Compounds without any hit were thinned out: in the full panel of roughly 83,000, 20% have a hit.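 Step 1: grow cells in 96-well plates. Step 2: add test compound at a single concentration. Step 3: incubate 48 h. Step 4: record percent growth.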 Active and inactive are the calls of the source. Rule for the calls: active = growth percent below 10; inactive = the rest.",
  "data": [
    {"test_system": "HL-60(TB) leukemia", "assay": "NCI-60 one-dose screen, 48 h (100 = growth as untreated, 0 = no growth, -100 = all killed)", "details": "10 µM unless noted", "values": [
      {"compound": "CCCCCCCCNc1ncnc2c1ncn2Cc1nnc2c3ccccc3c(Cl)nn12", "growth": "29.2% (inactive)"},
      {"compound": "COc1ccc(/C=C2\\COc3ccc(O)cc3C2=O)cc1OC", "growth": "3.81% (active)"},
      {"compound": "NC(=N\\N=C/c1cccc([N+](=O)[O-])c1)/C(N)=N\\N=C/c1cccc([N+](=O)[O-])c1", "growth": "104% (inactive)"},
      {"compound": "N#Cc1c(-c2ccc(F)cc2)nc(N/N=C/c2cccc(O)c2)nc1N1CCOCC1", "growth": "47.2% (inactive)"},
      {"compound": "Cc1ccc2sc3c(NCCN)nc4ccccc4c3c(=O)c2c1", "growth": "53.3% (inactive)"},
      {"compound": "CC1=CCC(OC(=O)C(C)(C)CC(O)(C(C)O)C(O)C2(C)C=CC(Cc3ccc(C(C)C)cc3)(C(C)C)CC2)(C(C)C)CC1", "note": "(stereo not given)", "growth": "95.9% (inactive)"},
      {"compound": "COc1ccc(C2CC(c3ccc(OC)cc3O)=NN2c2ccc(S(N)(=O)=O)cc2)cc1", "note": "(stereo not given)", "growth": "-23.2% (active)"},
      {"compound": "CCN(CC)CCSc1ncnc2c1cnn2-c1ccc(S(N)(=O)=O)cc1", "growth": "72.4% (inactive)"},
      {"compound": "COc1cc(C)ccc1Oc1nc(Nc2ccc(N3CCOCC3)cc2)ncc1NC(=O)Nc1cc(C(F)(F)F)cc(C(F)(F)F)c1", "growth": "42.4% (inactive)"},
      {"compound": "Cc1cc(N2CCOCC2)nc(N(CCCNc2ccnc3cc(Cl)ccc23)Cc2ccco2)n1", "growth": "-26.3% (active)"},
      {"compound": "N=C(N)c1ccc(-c2ccc(-c3ccccc3)s2)cc1F", "growth": "-73.1% (active)"},
      {"compound": "C/C(=C\\c1ccc([N+](=O)[O-])cc1)C(=O)O", "growth": "105% (inactive)"},
      {"compound": "CCOC(=O)c1c(C)nc2c(c1N)/C(=C/c1ccc(OC)cc1)C(=O)N2Cc1ccccc1", "growth": "45.8% (inactive)"},
      {"compound": "COc1cc(Nc2ccnc(N3CCN(c4ccnc5cc(Cl)ccc45)CC3)n2)cc(OC)c1", "growth": "-23.7% (active)"},
      {"compound": "C=C(C)[C@@H]1CC[C@]2(CO)CC[C@]3(C)[C@H](CC[C@@H]4[C@@]5(C)CCCNC(C)(C)[C@@H]5CC[C@]43C)[C@@H]12", "growth": "-51.9% (active)"},
      {"compound": "CCCSC1=NC2C(N(CC)C(=O)N2CC)N1/N=C/C=C/c1ccccc1[N+](=O)[O-]", "note": "(stereo not given)", "growth": "-29.8% (active)"},
      {"compound": "C[N+](C)(C)C(=O)c1ccccc1", "growth": "125% (inactive)"},
      {"compound": "CCCCCCCCCCCCCCCCCC(=O)Nc1ccc(O)cc1", "growth": "5.77% (active)"},
      {"compound": "CCCCCN(CCCCC)CC(O)c1cc(C)c2ccc3cc(C(C)C)ccc3c2c1", "note": "(stereo not given)", "growth": "-29.6% (active)"},
      {"compound": "O=C1/C(=C/c2ccc(Cl)cc2)CCC/C1=C\\c1ccc(Cl)cc1", "growth": "83% (inactive)"},
      {"compound": "CC(=O)OCC1OC(n2cnc3c(=S)nc(N)[nH]c32)C(OC(C)=O)C1OC(C)=O", "note": "(stereo not given)", "growth": "81.2% (inactive)"},
      {"compound": "COc1cc(/C=N/NC(=O)c2ccc3nc(-c4ccc(Cl)cc4)[nH]c3c2)cc(OC)c1OC", "growth": "44.9% (inactive)"},
      {"compound": "c1ccc2c(c1)Nc1cc3ccccc3cc1N2", "growth": "7.75% (active)"},
      {"compound": "COc1ccc2c(c1)CC[C@@H]1[C@@H]2CC[C@]2(C)c3c(cc(C#N)c4c3sc3ccccc34)C[C@@H]12", "growth": "91.7% (inactive)"},
      {"compound": "Fc1ccc(Nc2nc(Nc3ccc(-c4nc5ccccc5[nH]4)cc3)c3cn[nH]c3n2)cc1", "growth": "91.4% (inactive)"},
      {"compound": "CCN(CC)CCN1C(=O)c2c(c(C)c3c(oc4cc(O)ccc43)c2C)C1=O", "growth": "-50.6% (active)"},
      {"compound": "CCCCOc1nc2ccc(C)cc2cc1/C=C/C(=O)/C=C(O)/C=C/c1cc2cc(C)ccc2nc1OCCCC", "growth": "99% (inactive)"},
      {"compound": "COC(=O)C1(NC(=O)CNC(=O)OCc2ccccc2)CCCC1", "growth": "90.4% (inactive)"},
      {"compound": "CCN(CC)S(=O)(=O)c1ccc(S(=O)(=O)N2CCC[C@@H](C(=O)N3CCN(C(=O)OC(C)(C)C)CC3)C2)cc1", "growth": "70.5% (inactive)"},
      {"compound": "Cc1nn(-c2ccccc2)c2c1N=c1s/c(=C\\c3cn(-c4ccccc4)nc3-c3ccc(Cl)cc3)c(=O)n1C(C)N2", "note": "(stereo not given)", "growth": "78.5% (inactive)"},
      {"compound": "c1cc2cccc3c4cccc5cccc(c(c1)c23)c54", "growth": "109% (inactive)"},
      {"compound": "C=C1C(=O)O[C@H]2[C@H]1CC/C(COC(=O)/C=C\\C(=O)NCc1ccc(Cn3c(=O)sn(CCCI)c3=O)cc1)=C\\CC[C@@]1(C)O[C@@H]21", "growth": "-36.6% (active)"},
      {"compound": "CCC1(C2CCCC2)NC(=O)NC1=O", "note": "(stereo not given)", "growth": "90.9% (inactive)"},
      {"compound": "N#Cc1ccccc1OCC(=O)Nc1nc2c(s1)COc1ccccc1-2", "growth": "107% (inactive)"},
      {"compound": "CCN1C(=O)N(CC)C2Nn3c(s/c(=C4\\C(=O)N(C(C)C)c5ccccc54)c3=O)=NC21", "note": "(stereo not given)", "growth": "6.28% (active)"},
      {"compound": "c1ccc(Nc2ccccn2)cc1", "growth": "64.9% (inactive)"},
      {"compound": "Cc1[nH]c(C(=O)Nc2nc3ccc(NC(=O)CCN)cc3s2)c(Cl)c1Cl", "growth": "83.8% (inactive)"},
      {"compound": "C=C1C(=O)O[C@H]2[C@H]1CC/C(CNC(=O)C(C)c1ccc(CC(C)C)cc1)=C\\CC[C@@]1(C)O[C@@H]21", "note": "(stereo not given in full)", "growth": "-24.4% (active)"},
      {"compound": "O=S(Cc1ccccc1)/C(=C/NC(=S)Nc1ccccc1)c1ccccc1", "note": "(stereo not given)", "growth": "106% (inactive)"},
      {"compound": "Cn1c(=O)c2c(ncn2CC(=O)Nc2ccc(S(N)(=O)=O)cc2)n(C)c1=O", "growth": "94.2% (inactive)"}
    ]}
  ]
}
